The whole screen tested about 310,000 compounds, of which about 14,000 (4.5%) showed an effect of 50% or more. The effect is printed as a negative number. The entries come from a sample that favours strong results as a whole.
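Further: peak tail current of the secondary pulse compared with the same well before compound.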

In the experiment the target is human ether-à-go-go-related gene (hERG) potassium channel (human, UniProt Q12809). Kind of experiment: primary screen, population patch clamp on CHO cells stably expressing hERG; higher = less effect of the substance.
Chain of human ether-à-go-go-related gene (hERG) potassium channel (Q12809 whole entry, looked up): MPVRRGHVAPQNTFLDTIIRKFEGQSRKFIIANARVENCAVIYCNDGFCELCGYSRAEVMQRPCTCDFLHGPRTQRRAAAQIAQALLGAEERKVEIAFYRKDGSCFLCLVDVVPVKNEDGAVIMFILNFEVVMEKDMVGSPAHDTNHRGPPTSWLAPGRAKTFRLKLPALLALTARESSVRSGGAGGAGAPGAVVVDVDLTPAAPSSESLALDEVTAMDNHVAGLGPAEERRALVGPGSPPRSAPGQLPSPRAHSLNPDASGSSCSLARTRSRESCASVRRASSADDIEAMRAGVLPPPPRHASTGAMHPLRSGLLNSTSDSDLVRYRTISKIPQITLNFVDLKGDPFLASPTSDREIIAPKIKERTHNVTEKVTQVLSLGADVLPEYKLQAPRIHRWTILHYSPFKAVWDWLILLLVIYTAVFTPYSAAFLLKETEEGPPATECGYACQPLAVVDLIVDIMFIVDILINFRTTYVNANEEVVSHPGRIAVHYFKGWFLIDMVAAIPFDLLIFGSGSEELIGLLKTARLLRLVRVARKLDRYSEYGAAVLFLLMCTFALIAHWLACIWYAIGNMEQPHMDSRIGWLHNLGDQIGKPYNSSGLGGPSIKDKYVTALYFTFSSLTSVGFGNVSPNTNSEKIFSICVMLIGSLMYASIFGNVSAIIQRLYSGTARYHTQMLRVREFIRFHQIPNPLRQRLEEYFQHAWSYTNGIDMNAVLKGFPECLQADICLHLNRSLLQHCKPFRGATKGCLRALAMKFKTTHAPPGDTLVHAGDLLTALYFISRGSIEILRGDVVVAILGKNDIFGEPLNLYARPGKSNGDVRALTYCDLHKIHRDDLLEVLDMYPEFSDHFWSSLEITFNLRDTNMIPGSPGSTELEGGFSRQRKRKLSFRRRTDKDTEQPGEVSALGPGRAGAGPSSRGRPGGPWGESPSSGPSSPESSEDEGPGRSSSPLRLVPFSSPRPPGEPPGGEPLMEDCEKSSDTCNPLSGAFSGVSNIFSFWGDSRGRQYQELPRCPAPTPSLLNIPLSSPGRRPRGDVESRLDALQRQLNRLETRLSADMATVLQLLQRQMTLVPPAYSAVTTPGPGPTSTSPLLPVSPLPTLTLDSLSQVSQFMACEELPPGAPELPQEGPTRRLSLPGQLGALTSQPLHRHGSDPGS
As to `O=C(COc1ccccc1-c1ccccc1)NN=C1CCCC1`, the “hERG current change (%, negative = inhibition) at 10uM” value was found to be -6.03%.

Take `Cc1cc(C)nc(-n2nc(C)cc2NC(=O)c2ccc(F)cc2F)n1`: the “hERG current change (%, negative = inhibition) at 10uM” value is listed as -0.0513%.

For `Cc1cccnc1NC(=O)C1CCN(S(=O)(=O)c2ccc3c(c2)CCC(=O)N3)CC1`, the “hERG current change (%, negative = inhibition) at 10uM” value is 16.1%.

For the compound `O=C(CN1CCOCC1)Nc1ccc2c(c1)OCO2`, the “hERG current change (%, negative = inhibition) at 10uM” value is reported as 17.3%.

On to `CCC(=O)OC1(C)C(=O)C=C2C=C(CCCCNC(=O)OC(C)(C)C)OC=C2C1=O` (stereo not shown), for which the “hERG current change (%, negative = inhibition) at 10uM” value came out at 6.58%.

On to `CCN(CC)CCNC(=O)c1cn(CC)c2cc(N3CCN(C(=O)c4ccco4)CC3)c(F)cc2c1=O.Cl`, for which the “hERG current change (%, negative = inhibition) at 10uM” value is 0.131%.

Take `O=C(Nc1cc(F)cc(F)c1)c1ccc(NCCc2ccccc2)c([N+](=O)[O-])c1`: the “hERG current change (%, negative = inhibition) at 10uM” value is 3.74%.

As to `COc1ccc(CN(C)CC(=O)N(C)CC(=O)Nc2ccccc2Br)cc1F`, the “hERG current change (%, negative = inhibition) at 10uM” value was determined as -39.1%.

On to `O=C(CCCNC(=O)/C(=C\c1ccccc1F)NC(=O)c1ccccc1)OCc1ccccc1`, for which the “hERG current change (%, negative = inhibition) at 10uM” value was -9.13%.

Consider `COc1ccccc1NS(=O)(=O)c1cccc(NC(=O)c2ccc3ccccc3n2)c1`, for which the “hERG current change (%, negative = inhibition) at 10uM” value was 3.05%.

In the case of `Cc1ccc2cc(CN(CCCN(C)C)C(=S)NCc3ccccc3)c(=O)[nH]c2c1C`, the “hERG current change (%, negative = inhibition) at 10uM” value is -50.3%.

Regarding `N/C(Cc1ccc([N+](=O)[O-])cc1)=N\OC(=O)c1ccccc1Br`, the “hERG current change (%, negative = inhibition) at 10uM” value is -57.7%.

Regarding `O=C(CN1CCN(c2ccccn2)CC1)Nc1ccccc1`, the “hERG current change (%, negative = inhibition) at 10uM” value is reported as -9.4%.

As for `COc1ccc(NC(=O)c2ccc3ncsc3c2)c2ccccc12`, the “hERG current change (%, negative = inhibition) at 10uM” value is reported as 4.56%.

Regarding `CCc1ccc(CNc2ccc3c(c2)ncn3CC)cc1`, the “hERG current change (%, negative = inhibition) at 10uM” value was -19.7%.

`CCC1CCc2sc(C(=O)N3CCCN(C)CC3)cc2C1` (stereo not shown): the “hERG current change (%, negative = inhibition) at 10uM” value is -12.9%.

For the compound `Cc1cc(C)nc(OC(C(=O)O)C(OCC(C)C)(c2ccccc2)c2ccccc2)n1` (stereo not shown), the “hERG current change (%, negative = inhibition) at 10uM” value turned out to be 17.8%.

As for `O=C(c1ccccc1)C(Nc1ccccn1)c1ccccc1` (stereo not shown), the “hERG current change (%, negative = inhibition) at 10uM” value is on record as 1.36%.

For the compound `Cc1cc(C(=O)N2CCCC(N3CCN(c4ccccc4C)CC3)C2)nc(C)n1` (stereo not shown), the “hERG current change (%, negative = inhibition) at 10uM” value came to 4.27%.

Consider `CC1(C)CC(=O)C(N=Nc2ccc(F)cc2)=C(O)C1`, for which the “hERG current change (%, negative = inhibition) at 10uM” value stood at -4.21%.

Turning to `CC(=O)N1CCN(c2ccccc2NC(=O)c2ccc3ccccc3c2)CC1`, the “hERG current change (%, negative = inhibition) at 10uM” value was -61.9%.

Consider `Cn1c(=O)c2c(nc(SCC(=O)NCc3ccc4c(c3)OCO4)n2Cc2ccc(Cl)cc2)n(C)c1=O`, for which the “hERG current change (%, negative = inhibition) at 10uM” value was -50.6%.

In the case of `O=C(Nc1ccc(N2CCOCC2)nc1)c1ccc(C(F)(F)F)cc1`, the “hERG current change (%, negative = inhibition) at 10uM” value came to 16.6%.

For the compound `Cc1cccc(NC(=O)CN2C(=O)S/C(=C\c3cc(C)n(C)c3C)C2=O)c1`, the “hERG current change (%, negative = inhibition) at 10uM” value was found to be -10.7%.

Consider `COc1cccc(Nc2ncccc2C(=O)O)c1`, for which the “hERG current change (%, negative = inhibition) at 10uM” value is 9.1%.

Turning to `Cc1ccsc1C(=O)C1CCCN(Cc2cccc(-n3cccn3)c2)C1` (stereo not shown), the “hERG current change (%, negative = inhibition) at 10uM” value is listed as -65.4%.

Take `COC(=O)c1ccccc1S(=O)(=O)N1CCC(C(=O)OC(C)C(=O)Nc2ccccc2OC)CC1` (stereo not shown): the “hERG current change (%, negative = inhibition) at 10uM” value is -51.3%.

`CCOC(=O)C(NCc1ccc2c(c1)OCO2)(NC(=O)CC)C(F)(F)F` (stereo not shown): the “hERG current change (%, negative = inhibition) at 10uM” value came out at 14.3%.

With `CCCn1c(N)c(C(=O)CN(C)CC(=O)Nc2c(Cl)cccc2Cl)c(=O)[nH]c1=O`, the “hERG current change (%, negative = inhibition) at 10uM” value is -9.48%.

For `CCOC(=O)c1ccc2ncc(C(=O)OCC)c(NCCN(C)C)c2c1`, the “hERG current change (%, negative = inhibition) at 10uM” value was -69.5%.

Regarding `O=C1CC(C(=O)N2CCc3ccccc32)CN1c1ccccc1` (stereo not shown), the “hERG current change (%, negative = inhibition) at 10uM” value was -6.98%.

Regarding `O=C(CSc1nnc(-c2ccco2)n1-c1ccccc1)NCCc1ccccc1`, the “hERG current change (%, negative = inhibition) at 10uM” value is -69.4%.

Consider `COc1cc(/C=C(/C#N)c2nc3ccccc3[nH]2)ccc1OC(=O)c1ccco1`, for which the “hERG current change (%, negative = inhibition) at 10uM” value is recorded as -6.24%.

With `O=C1C2C3C=CC(C4CC34)C2C(=O)N1/N=C/c1ccc(-c2cccc([N+](=O)[O-])c2)o1` (stereo not shown), the “hERG current change (%, negative = inhibition) at 10uM” value is -14.1%.

Regarding `Cc1cccc(-n2c(O)c(C=NCc3ccccn3)c3ccccc3c2=O)c1`, the “hERG current change (%, negative = inhibition) at 10uM” value is reported as -60.9%.

With `CCOc1ccc(NC(=S)NCc2nc3ccccc3[nH]2)cc1`, the “hERG current change (%, negative = inhibition) at 10uM” value was -74%.

Regarding `Cc1ccc(NC(=O)CSCC(=O)Nc2cc(Cl)ccc2N2CCOCC2)cc1`, the “hERG current change (%, negative = inhibition) at 10uM” value is given as -14.8%.

As for `Cc1cccn2cc(-c3ccc(F)cc3)nc12`, the “hERG current change (%, negative = inhibition) at 10uM” value was determined as -14.1%.

For `Nc1nc(NC(=O)/C=C/c2ccccc2)nn1-c1ccccc1`, the “hERG current change (%, negative = inhibition) at 10uM” value is recorded as -32.6%.

`Cc1ccccc1NC(=O)CSc1nnc2ccc(-c3ccncc3)nn12`: the “hERG current change (%, negative = inhibition) at 10uM” value is -69.5%.

Consider `Cc1csc(NC(=O)c2ccc(COc3ccccc3)o2)n1`, for which the “hERG current change (%, negative = inhibition) at 10uM” value is -17.7%.

As for `CC1Cc2ccccc2N1C(=O)COC(=O)c1ccc(Br)o1` (stereo not shown), the “hERG current change (%, negative = inhibition) at 10uM” value is on record as 8.05%.

Take `COc1cccc2cc(C(C)N(CCCN3CCOCC3)C(=O)Nc3ccccc3)oc12` (stereo not shown): the “hERG current change (%, negative = inhibition) at 10uM” value is -16.9%.
